This is an account of results in PubChem BioAssay (NCATS).

Assay [1] relates to CRL-7250. Briefly: Cytotoxic Profiling of Annotated Libraries Using Quantitative High-Throughput Screening (AID 1296008). The conditions noted are these: Five cell lines viability, CellTiter-Glo ATP luminescence, 48-72 h; max response: stronger effect = lower value. Put shortly:
(§1)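 Cytotoxicity was measured as CellTiter-Glo ATP luminescence, read after 10 min at room temperature. Compound treatment of the cells lasted 48 or 72 hr at 37 degrees Celsius in a qHTS format.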

Assay [2] has as its system HEK293. The assay is described as above. Particulars: Five cell lines viability, CellTiter-Glo ATP luminescence, 48-72 h; max response: stronger effect = lower value. In outline:
as §1
Background: ATP-based viability assays read luminescence as a measure of living cells.

For assay [3], the system named is HaCat. The description is as above. Particulars: Five cell lines viability, CellTiter-Glo ATP luminescence, 48-72 h; max response: stronger effect = lower value. In outline: as §1
The subject of assay [4] is NIH3T3. Described as above. The conditions noted are these: Five cell lines viability, CellTiter-Glo ATP luminescence, 48-72 h; max response: stronger effect = lower value. In outline:
as §1

Assay [5] deals with HACAT. Briefly: qHTS assay to identify novel small-molecules to repurpose for Merkel cell carcinoma treatment (AID 1296009). Particulars: MCC and control cell lines, CellTiter-Glo viability, 72 h; series mostly up to 44.8 µM. Put shortly:
(§2)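 Cell viability, measured as CellTiter-Glo luminescence, was normalized between DMSO and no-cell wells. The cells had been exposed to 8- or 11-point compound dilutions for 72 hr at 37 degree celsius.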
On the technique in general: In qHTS, concentration-response curves come from the screen itself.

The test system of assay [6] is HEK293T. The assay is described as above. Particulars: MCC and control cell lines, CellTiter-Glo viability, 72 h; at 44.8 µM (top of the series) unless noted. In outline:
as §2

Assay [7] has as its system MCC-13. The assay is described as above. Particulars: MCC and control cell lines, CellTiter-Glo viability, 72 h; series mostly up to 46 µM. Put shortly: as §2
Assay [8] concerns MKL-1. Described as above. The conditions noted are these: MCC and control cell lines, CellTiter-Glo viability, 72 h; series mostly up to 46 µM. Put shortly:
as §2

Assay [9] has as its system KB-3-1. Briefly: Cytotoxic Profiling of Annotated Libraries Using Quantitative High-Throughput Screening (AID 1296008). The conditions noted are these: Five cell lines viability, CellTiter-Glo ATP luminescence, 48-72 h; max response: stronger effect = lower value. In outline: as §1
For assay [10], the system named is MCC-26. Briefly: qHTS assay to identify novel small-molecules to repurpose for Merkel cell carcinoma treatment (AID 1296009). The conditions noted are these: MCC and control cell lines, CellTiter-Glo viability, 72 h; series mostly up to 46 µM. In outline:
as §2

“And” between values parts separate entries of the source, which are not always exact repeats. Equal values may be shown once. Inconclusive results are not listed. Values without a mark were called inactive. The source made the active and inactive calls. Calls follow the shape of the dose curve; as a rule, active = well fitted inhibition curve with a large enough effect; inconclusive = small, poorly fitted or top-dose-only effect; inactive = flat fitted curve, though single readings scatter.
% is scaled to controls: 0 for no effect and ±100 for the full control effect; potency is read from the fitted curve at half-maximal effect.
Also: nearly all actives have a fitted effect of over 60% in size.

As for `Cc1ccc(C(=O)Nc2ccc(S(=O)(=O)O)c3cc(S(=O)(=O)O)cc(S(=O)(=O)O)c23)cc1NC(=O)c1cccc(NC(=O)Nc2cccc(C(=O)Nc3cc(C(=O)Nc4ccc(S(=O)(=O)O)c5cc(S(=O)(=O)O)cc(S(=O)(=O)O)c45)ccc3C)c2)c1`, the max response is 0.897% in assay [1] and -7.7% in [4]. For the same compound, the result in assay [2], in assay [3], in assay [4], in assay [5] and in assay [6] was inactive. Besides, the Potency result in assay [7] and in assay [8] was “inactive” in each case.
As to `CC[C@@]1(O)C(=O)OCc2c1cc1n(c2=O)Cc2cc3c(CN(C)C)c(O)ccc3nc2-1`, the Potency in assay [1] is 7.5 µM (active) and 14.8 µM (active) and 6.51 µM (active); in assay [2], 372 nM (active) and 517 nM (active); in assay [3], 1.05 µM (active) and 1.46 µM (active); in [9], 5.9 µM (active) and 3.26 µM (active); in assay [4], 1.68 µM (active) and 1.32 µM (active) and 2.06 µM (active); in assay [7], 94.4 nM (active) and 132 nM (active). Moreover, the Potency in [8] was 21.1 nM (active) and 93.5 nM (active).
Consider `CC(C)C(=O)Nc1ccc([N+](=O)[O-])c(C(F)(F)F)c1`, for which the max response was -19.8% in assay [1]; -17.3% and -13.1% in assay [9]; -15.1% in [4]. Besides, the outcome in assay [3], in [4] and in assay [5] was inactive. For the same compound, the Potency entry in assay [7], in assay [10] and in assay [8] was “inactive” each time.
As to `CN(Cc1cnc2nc(N)nc(N)c2n1)c1ccc(C(=O)N[C@@H](CCC(=O)O)C(=O)O)cc1`, the Potency was 119 nM (active) in assay [1]; 29.9 nM (active) and 33.2 nM (active) in assay [2]; 418 nM (active) in assay [3]; 266 nM (active) and 332 nM (active) in assay [4]; 10.5 µM (active) in assay [8].
Take `CC(C(=O)O)c1cccc(C(=O)c2ccccc2)c1` (centres undefined): the compound was classed as inactive in [5]. Besides, the Potency entry in assay [7], in assay [10] and in assay [8] was “inactive” in each case.
For `COc1cc2nc(N3CCN(C(=O)c4ccco4)CC3)nc(N)c2cc1OC`, the max response was -3.1% in [3] and -23.2% in [4]. For the same compound, the Potency entry in assay [7] and in [10] was “inactive” in each case. Besides, the Potency in [8] was 29.6 µM (active).
